This passage reports outcome and AC50 results from PubChem BioAssay (EPA / NIEHS).

Records with an inconclusive call do not appear. Activity calls are given as the source filed them. The calls were made as follows, unless noted: active = hit-call score of the fitted dose curve at least 0.9, where 1 is the maximum; inactive = score below 0.9.

Test [1] has as its target Hepatocyte nuclear factor 3-beta (Homo sapiens) (UniProt Q9Y261). Nature of the test: ATG_FoxA2_CIS: Attagene CIS-FACTORIAL HepG2 Assay for human Forkhead box A2 (FOXA2) (AID 2282942). Particulars: HepG2 cis-reporter transcription factor activity, 24 h; actives raise or lower the signal. A digest of the protocol:
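Endogenous transcription factor activity was read in HepG2 cells carrying transiently transfected cis-promoter reporter units. After 24 h dosing, reporter mRNA was quantified by RT-PCR and capillary electrophoresis, and values fitted bidirectionally versus DMSO.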

For test [2], the target named is Heat shock factor protein 1 (Homo sapiens) (UniProt Q00613). Nature of the test: ATG_HSE_CIS: Attagene CIS-FACTORIAL HepG2 Assay for human Heat Shock Transcription Factor 1 (HSE) (AID 2282953). Particulars: HepG2 HSE cis-reporter, Attagene RNA transcription; actives raise or lower the signal. The method, boiled down:
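HepG2 cells transfected with cis-promoter reporter units sensing endogenous transcription factor activity; reporter mRNA quantified 24 h post-dose by RT-PCR and capillary electrophoresis of 6-FAM-labelled products. Bidirectional fitting against DMSO.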

Test [3] can be described thus: ATG_RORE_CIS: Attagene CIS-FACTORIAL HepG2 Assay for human RAR-related Orphan Receptor Element (RORE) (AID 2282959). Particulars: HepG2 Attagene cis-factorial RORE reporter, mRNA; actives raise or lower the signal. The method, boiled down: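 Cells were HepG2 carrying transfected cis-regulated reporter constructs, dosed for 24 hours. Total RNA was reverse-transcribed and reporter cDNA amplified, fluorescently labeled and sized by capillary electrophoresis. Activity was fitted bidirectionally relative to DMSO.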

The nature of test [4]: ATG_Sox_CIS: Attagene CIS-FACTORIAL HepG2 Assay for human SRY-box transcription factor (SOX) (AID 2282960). The settings on record: HepG2 Attagene cis-factorial SOX reporter, mRNA; actives raise or lower the signal. The method, boiled down:
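Transient MRTU transfection of HepG2; 24 h compound incubation; TriZol RNA, oligo(dT) RT, PCR, 6-FAM primer extension, HpaI cut, CE. Bidirectional fit, DMSO = baseline.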

For test [5], the target named is Transcription factor Sp1 (Homo sapiens) (UniProt P08047). Briefly: ATG_Sp1_CIS: Attagene CIS-FACTORIAL HepG2 Assay for human Specificity Protein 1 (Sp1) (AID 2282961). The settings on record: HepG2 Sp1 cis-reporter transcription, actives raise or lower the signal. The method, boiled down: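 Endogenous Sp1 activity was gauged in human liver HepG2 cells bearing transfected reporter units under a cis-regulating promoter. After 24 h dosing, reporter mRNA was quantified by RT-PCR with capillary electrophoresis, and activity fitted bidirectionally versus DMSO.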
Sequence of Transcription factor Sp1 (Homo sapiens) (P08047 whole entry, looked up): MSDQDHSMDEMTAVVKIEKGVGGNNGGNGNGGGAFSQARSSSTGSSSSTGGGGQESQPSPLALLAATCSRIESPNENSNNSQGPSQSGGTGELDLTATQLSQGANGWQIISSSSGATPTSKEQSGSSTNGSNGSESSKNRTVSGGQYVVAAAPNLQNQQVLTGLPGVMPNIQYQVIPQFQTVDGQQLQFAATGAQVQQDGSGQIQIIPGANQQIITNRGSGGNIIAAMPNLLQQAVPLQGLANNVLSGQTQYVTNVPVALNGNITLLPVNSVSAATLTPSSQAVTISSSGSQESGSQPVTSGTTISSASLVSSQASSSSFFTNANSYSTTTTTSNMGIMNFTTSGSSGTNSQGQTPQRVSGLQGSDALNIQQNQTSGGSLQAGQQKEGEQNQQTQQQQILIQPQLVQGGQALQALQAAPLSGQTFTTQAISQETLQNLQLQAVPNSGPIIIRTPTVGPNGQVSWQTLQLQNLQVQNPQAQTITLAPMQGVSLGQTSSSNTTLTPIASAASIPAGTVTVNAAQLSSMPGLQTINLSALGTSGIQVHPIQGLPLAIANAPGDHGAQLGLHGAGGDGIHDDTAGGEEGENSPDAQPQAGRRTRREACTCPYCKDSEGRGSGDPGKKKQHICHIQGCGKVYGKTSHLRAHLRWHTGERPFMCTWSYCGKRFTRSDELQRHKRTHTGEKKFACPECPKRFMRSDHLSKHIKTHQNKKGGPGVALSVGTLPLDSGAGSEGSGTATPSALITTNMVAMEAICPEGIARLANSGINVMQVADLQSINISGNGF

Test [6] is described as follows: ATG_SREBP_CIS: Attagene CIS-FACTORIAL HepG2 Assay for human Sterol Regulatory Element Binding (SREBP) (AID 2282962). Particulars: HepG2 Attagene cis-factorial SREBP reporter, mRNA; actives raise or lower the signal. The method, boiled down:
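In this cis-format assay, HepG2 liver cells express reporters controlled by promoter elements responsive to native transcription factors. Exposure lasts 24 h; reporter mRNA fluorescence from capillary electrophoresis gives the signal, fitted bidirectionally against DMSO.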

The target in test [7] is Signal transducer and activator of transcription 3 (Homo sapiens) (UniProt P40763). Briefly: ATG_STAT3_CIS: Attagene CIS-FACTORIAL HepG2 Assay for human Signal Transducer and Activator of Transcription 3 (STAT3) (AID 2282963). Particulars: HepG2, Attagene cis-factorial STAT3 reporter transcription; actives raise or lower the signal. A digest of the protocol:
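Readout: fluorescent reporter mRNA fragments resolved by capillary electrophoresis. Setup: HepG2 transfected with MRTUs reporting endogenous transcription-factor activity, dosed 24 h. Gain or loss of signal fitted bidirectionally against DMSO control.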

Test [8] can be described thus: ATG_TA_CIS: Attagene CIS-FACTORIAL HepG2 Assay for human TA Basal Promoter (AID 2282964). Particulars: HepG2 Attagene CIS-factorial TA basal promoter reporter; actives raise or lower the signal. The method, boiled down:
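HepG2 cells transiently transfected with multiple reporter units under cis promoter elements, reporting endogenous transcription factor activity; this endpoint tracks the TA basal promoter as background control. Reporter mRNA after 24 h dosing measured by RT-PCR/capillary electrophoresis; bidirectional fits versus DMSO.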

Test [9] is described as follows: ATG_TCF_b_cat_CIS: Attagene CIS-FACTORIAL HepG2 Assay for human T-Cell-Factor with beta-catenin (TCF/b-cat) (AID 2282965). The settings on record: HepG2 TCF/beta-catenin cis-reporter transcription, actives raise or lower the signal. A digest of the protocol:
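HepG2 cells transiently transfected with cis-promoter-driven multiplexed reporter units; reporter mRNA measured 24 h after dosing by RT-PCR, FAM labelling, HpaI digestion and capillary electrophoresis. Bidirectional fitting relative to DMSO baseline.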

Test [10] in a line: ATG_TAL_CIS: Attagene CIS-FACTORIAL HepG2 Assay for human TAL Basal Promoter (AID 2282966).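 Also: background control endpoint measuring basal TAL promoter reporter mRNA not a specific factor.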 Particulars: HepG2 Attagene cis-factorial TAL promoter reporter; actives raise or lower the signal. A digest of the protocol: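 Human hepatoma HepG2 cells, transfected with promoter-regulated reporter units, were treated 24 h. Reporter transcript levels, measured through RT-PCR and capillary electrophoresis, were fitted for gain or loss relative to DMSO.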

The nature of test [11]: ATG_VDRE_CIS: Attagene CIS-FACTORIAL HepG2 Assay for human Vitamin D Receptor Element (VDRE) (AID 2282968). The settings on record: HepG2 VDRE cis-reporter transcription, actives raise or lower the signal. A digest of the protocol:
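Transient MRTU transfection of HepG2, 24 h compound exposure. Readout: reporter transcripts via RT-PCR and capillary electrophoresis, fluorescence. Bidirectional fit vs DMSO.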

In test [12] the target is Transcriptional activator Myb (Homo sapiens) (UniProt P10242). Nature of the test: ATG_Myb_CIS: Attagene CIS-FACTORIAL HepG2 Assay for human Myeloblastosis (Myb) Proto-Oncogene Transcription Factor (AID 2282986). Particulars: HepG2 Attagene CIS-FACTORIAL Myb reporter transcription; actives raise or lower the signal. The method, boiled down: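 Steps: transfect HepG2 with cis-regulated reporter units; dose with chemical for 24 h; isolate RNA, reverse-transcribe, PCR-amplify and FAM-label reporter sequences; digest with HpaI; resolve by capillary electrophoresis. Activity fitted in both directions relative to DMSO.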
Sequence of Transcriptional activator Myb (Homo sapiens) (P10242 whole entry, looked up): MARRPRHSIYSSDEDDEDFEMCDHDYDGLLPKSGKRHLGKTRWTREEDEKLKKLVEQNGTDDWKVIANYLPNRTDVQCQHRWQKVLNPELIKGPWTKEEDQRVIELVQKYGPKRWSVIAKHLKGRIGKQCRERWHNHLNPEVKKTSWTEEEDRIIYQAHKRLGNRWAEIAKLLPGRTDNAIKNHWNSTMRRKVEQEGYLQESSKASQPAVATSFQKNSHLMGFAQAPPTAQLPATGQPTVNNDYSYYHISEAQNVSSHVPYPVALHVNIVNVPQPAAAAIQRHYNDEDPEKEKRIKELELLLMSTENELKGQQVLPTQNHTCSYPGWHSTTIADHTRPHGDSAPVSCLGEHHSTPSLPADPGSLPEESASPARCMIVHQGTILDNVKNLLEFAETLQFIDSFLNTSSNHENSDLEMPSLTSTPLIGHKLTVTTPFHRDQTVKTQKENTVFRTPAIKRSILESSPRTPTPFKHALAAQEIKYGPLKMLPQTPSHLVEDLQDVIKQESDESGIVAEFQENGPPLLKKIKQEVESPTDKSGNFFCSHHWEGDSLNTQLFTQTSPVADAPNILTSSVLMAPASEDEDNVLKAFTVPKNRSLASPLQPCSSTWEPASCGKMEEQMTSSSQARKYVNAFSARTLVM

For test [13], the target named is Nuclear respiratory factor 1 (Homo sapiens) (UniProt Q16656). Briefly: ATG_NRF1_CIS: Attagene CIS-FACTORIAL HepG2 Assay for human Nuclear Respiratory Factor 1 (NRF1) Orphan Gene (AID 2282987). Particulars: HepG2 NRF1 cis-element reporter, Attagene multiplex; actives raise or lower the signal. A digest of the protocol:
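Fluorescence intensity of labelled reporter cDNA fragments, resolved by capillary electrophoresis, served as readout for NRF1 cis-element activity. Transiently transfected HepG2 cells were dosed for 24 hours; activity in either direction was fitted against DMSO negative control.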

Test [14] can be described thus: ATG_NFI_CIS: Attagene CIS-FACTORIAL HepG2 Assay for human Nuclear Factor I (NFI) (AID 2282989). Particulars: HepG2 cis-regulatory reporter, NFI response element transcription; actives raise or lower the signal. A digest of the protocol: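 Endogenous TF activity in HepG2 cells transiently transfected with cis-element-driven multiplexed reporter units, read 24 h after dosing. Reporter mRNA quantified by RT-PCR, 6-FAM labelling, HpaI digestion and capillary electrophoresis; bidirectional fit versus DMSO.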

The target in test [15] is Myc proto-oncogene protein (Homo sapiens) (UniProt P01106). Briefly: ATG_Myc_CIS: Attagene CIS-FACTORIAL HepG2 Assay for human Myelocytomatosis (Myc) Proto-Oncogene Transcription Factor (AID 2282990). The settings on record: HepG2, Attagene cis-reporter transcription factor activity; actives raise or lower the signal. The method, boiled down:
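Transiently transfected HepG2 cells bearing cis-promoter reporter units for endogenous transcription factors; 24 h exposure. Reporter mRNA measured by RT-PCR, 6-FAM primer extension, HpaI cut and capillary electrophoresis; bidirectional fit relative to DMSO.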

Test [16] is described as follows: ATG_NRF2_ARE_CIS: Attagene CIS-FACTORIAL HepG2 Assay for human Nuclear Factor Erythroid 2 Related Factor 2 (NFR2) response to Antioxidant Response Elements (ARE) (AID 2282992). Particulars: HepG2 Attagene ARE/NRF2 reporter, transcription factor activity; actives raise or lower the signal. The method, boiled down: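 Using transiently transfected HepG2 cells exposed for 24 h, reporter mRNA levels were determined by RT-PCR with fluorescent primer extension and capillary electrophoresis, analysed for gain or loss of signal against DMSO.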

Test [17] in a line: ATG_Oct_MLP_CIS: Attagene CIS-FACTORIAL HepG2 Assay for human Octamer-Binding Transcription Factor (Oct) (AID 2282993). The settings on record: HepG2 Attagene cis-factorial Oct reporter, mRNA; actives raise or lower the signal. The method, boiled down: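 HepG2 cells transiently transfected with cis-element-driven reporter transcription units (endogenous TF activity); 24 h compound exposure. Reporter mRNA quantified by RT-PCR, 6-FAM labelling, HpaI digestion and capillary electrophoresis; bidirectional fit versus DMSO baseline.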

The target of test [18] is Cellular tumor antigen p53 (Homo sapiens) (UniProt P04637). Briefly: ATG_p53_CIS: Attagene CIS-FACTORIAL HepG2 Assay for human p53 Transcription Factor (AID 2282994). Particulars: HepG2 p53 cis-element reporter, Attagene mRNA; actives raise or lower the signal. The method, boiled down:
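In HepG2 cells, reporter transcription units under cis-regulatory promoters were transiently introduced. Following 24 h treatment, RNA was processed to labelled, digested cDNA fragments read by capillary electrophoresis; fitting was bidirectional versus DMSO.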

Test [19] deals with Nuclear receptor subfamily 1 group I member 2 (Homo sapiens) (UniProt O75469). Briefly: ATG_PXR_TRANS: Attagene TRANS-FACTORIAL HepG2 Assay for human Pregnane X Receptor (PXR) (AID 2283008; active = hit-call score of the fitted dose curve at least 0.9, where 1 is the maximum). The method, boiled down: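 Multiplexed TRANS reporter panel in HepG2; this component tracks PXR-Gal4-driven reporter mRNA after 24 h dosing, measured by RT-PCR with capillary electrophoresis fluorescence, fitted against DMSO.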
Sequence of Nuclear receptor subfamily 1 group I member 2 (Homo sapiens) (O75469 whole entry, looked up, the tested form may be a part): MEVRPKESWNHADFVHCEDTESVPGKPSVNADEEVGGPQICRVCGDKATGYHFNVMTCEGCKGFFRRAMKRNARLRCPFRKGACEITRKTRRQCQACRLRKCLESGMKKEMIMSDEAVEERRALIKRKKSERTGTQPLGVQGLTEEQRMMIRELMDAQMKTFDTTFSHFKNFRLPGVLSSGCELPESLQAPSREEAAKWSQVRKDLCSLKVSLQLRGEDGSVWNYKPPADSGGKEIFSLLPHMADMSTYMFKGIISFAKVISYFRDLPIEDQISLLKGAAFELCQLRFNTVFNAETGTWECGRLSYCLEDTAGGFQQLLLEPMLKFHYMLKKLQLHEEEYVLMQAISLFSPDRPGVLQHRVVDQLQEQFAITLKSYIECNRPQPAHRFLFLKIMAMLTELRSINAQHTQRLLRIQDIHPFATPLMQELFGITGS

A short description of test [20]: ATG_XTT_Cytotoxicity: Cytotoxicity Assessment in the Attagene TRANS-FACTORIAL HepG2 Assay (AID 2283584; active = hit-call score of the fitted dose curve at least 0.9, where 1 is the maximum). The method, boiled down:
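24 h chemical exposure of reporter-transfected HepG2; XTT signal loss vs DMSO indicates cytotoxicity.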

Sequence of Nuclear respiratory factor 1 (Homo sapiens) (Q16656 whole entry, looked up, the tested form may be a part): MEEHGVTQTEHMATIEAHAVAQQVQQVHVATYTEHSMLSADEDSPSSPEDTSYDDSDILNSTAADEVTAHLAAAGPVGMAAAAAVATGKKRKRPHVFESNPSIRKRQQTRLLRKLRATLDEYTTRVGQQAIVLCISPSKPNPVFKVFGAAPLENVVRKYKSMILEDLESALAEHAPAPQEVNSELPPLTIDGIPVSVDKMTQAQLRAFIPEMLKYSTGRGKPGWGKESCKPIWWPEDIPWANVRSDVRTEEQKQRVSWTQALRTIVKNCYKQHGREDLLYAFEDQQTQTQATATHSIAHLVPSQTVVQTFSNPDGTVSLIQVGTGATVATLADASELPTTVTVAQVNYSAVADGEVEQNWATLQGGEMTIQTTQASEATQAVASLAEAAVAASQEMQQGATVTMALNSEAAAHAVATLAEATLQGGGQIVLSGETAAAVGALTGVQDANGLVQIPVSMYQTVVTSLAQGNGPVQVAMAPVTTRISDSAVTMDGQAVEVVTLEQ
Sequence of Myc proto-oncogene protein (Homo sapiens) (P01106 whole entry, looked up): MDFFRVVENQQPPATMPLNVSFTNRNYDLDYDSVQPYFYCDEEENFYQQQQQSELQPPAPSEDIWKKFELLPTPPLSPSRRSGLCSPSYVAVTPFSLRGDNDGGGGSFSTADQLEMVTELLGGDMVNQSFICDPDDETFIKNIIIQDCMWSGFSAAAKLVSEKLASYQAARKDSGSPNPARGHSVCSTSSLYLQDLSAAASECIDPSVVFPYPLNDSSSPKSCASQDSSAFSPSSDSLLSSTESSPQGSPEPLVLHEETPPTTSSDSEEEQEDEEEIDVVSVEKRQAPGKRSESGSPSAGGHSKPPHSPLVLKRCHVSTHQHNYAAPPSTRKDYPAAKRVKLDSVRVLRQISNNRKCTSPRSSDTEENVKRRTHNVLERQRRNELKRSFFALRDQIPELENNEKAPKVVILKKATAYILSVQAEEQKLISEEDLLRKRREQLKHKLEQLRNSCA
Sequence of Hepatocyte nuclear factor 3-beta (Homo sapiens) (Q9Y261 whole entry, looked up): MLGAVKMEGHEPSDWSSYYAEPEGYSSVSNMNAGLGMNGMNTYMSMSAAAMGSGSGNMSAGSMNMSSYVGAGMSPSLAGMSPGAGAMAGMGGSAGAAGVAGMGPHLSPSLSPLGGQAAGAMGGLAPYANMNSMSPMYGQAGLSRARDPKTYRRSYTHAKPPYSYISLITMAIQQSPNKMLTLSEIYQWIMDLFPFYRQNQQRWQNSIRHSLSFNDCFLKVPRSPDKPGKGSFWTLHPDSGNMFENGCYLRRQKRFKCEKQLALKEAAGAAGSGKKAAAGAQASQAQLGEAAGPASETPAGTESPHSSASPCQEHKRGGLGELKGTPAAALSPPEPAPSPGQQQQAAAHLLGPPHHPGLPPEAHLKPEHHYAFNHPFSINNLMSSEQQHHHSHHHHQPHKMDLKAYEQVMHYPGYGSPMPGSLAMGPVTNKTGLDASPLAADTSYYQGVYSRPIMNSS
Sequence of Signal transducer and activator of transcription 3 (Homo sapiens) (P40763 whole entry, looked up, the tested form may be a part): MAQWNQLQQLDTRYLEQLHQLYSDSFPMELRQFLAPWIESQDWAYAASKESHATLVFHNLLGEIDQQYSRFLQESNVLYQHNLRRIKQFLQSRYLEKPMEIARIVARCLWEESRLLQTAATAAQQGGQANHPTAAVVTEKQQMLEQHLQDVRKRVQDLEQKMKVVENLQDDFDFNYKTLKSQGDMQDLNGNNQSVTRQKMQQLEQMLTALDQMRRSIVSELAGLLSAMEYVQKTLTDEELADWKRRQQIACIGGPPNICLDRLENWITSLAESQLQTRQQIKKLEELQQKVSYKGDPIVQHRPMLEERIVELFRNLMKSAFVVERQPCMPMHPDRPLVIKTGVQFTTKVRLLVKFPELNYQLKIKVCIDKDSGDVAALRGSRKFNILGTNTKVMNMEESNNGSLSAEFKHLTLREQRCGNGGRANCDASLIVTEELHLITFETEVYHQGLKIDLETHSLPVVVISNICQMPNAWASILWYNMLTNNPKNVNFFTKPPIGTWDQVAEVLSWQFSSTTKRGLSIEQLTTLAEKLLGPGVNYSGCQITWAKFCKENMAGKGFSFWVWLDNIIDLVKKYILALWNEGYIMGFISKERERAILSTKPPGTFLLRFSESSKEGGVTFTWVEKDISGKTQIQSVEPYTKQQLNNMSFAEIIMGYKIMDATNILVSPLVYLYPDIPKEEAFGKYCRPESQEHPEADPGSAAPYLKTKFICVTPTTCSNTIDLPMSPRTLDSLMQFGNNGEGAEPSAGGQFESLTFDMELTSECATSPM
Sequence of Heat shock factor protein 1 (Homo sapiens) (Q00613 whole entry, looked up): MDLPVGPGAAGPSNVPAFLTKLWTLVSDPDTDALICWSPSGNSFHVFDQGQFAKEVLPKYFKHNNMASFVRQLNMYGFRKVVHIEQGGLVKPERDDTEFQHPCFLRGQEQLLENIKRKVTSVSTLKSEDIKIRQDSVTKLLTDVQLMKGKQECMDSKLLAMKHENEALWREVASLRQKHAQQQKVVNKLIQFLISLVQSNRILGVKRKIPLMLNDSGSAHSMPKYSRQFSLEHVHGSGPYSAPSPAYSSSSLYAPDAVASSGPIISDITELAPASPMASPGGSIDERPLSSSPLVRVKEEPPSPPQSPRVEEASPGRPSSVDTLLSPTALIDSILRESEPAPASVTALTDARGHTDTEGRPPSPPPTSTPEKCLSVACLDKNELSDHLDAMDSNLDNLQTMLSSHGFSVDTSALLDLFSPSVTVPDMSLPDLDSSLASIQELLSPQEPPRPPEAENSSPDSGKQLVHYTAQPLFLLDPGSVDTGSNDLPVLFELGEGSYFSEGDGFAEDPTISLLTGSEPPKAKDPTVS
Sequence of Cellular tumor antigen p53 (Homo sapiens) (P04637 whole entry, looked up, the tested form may be a part): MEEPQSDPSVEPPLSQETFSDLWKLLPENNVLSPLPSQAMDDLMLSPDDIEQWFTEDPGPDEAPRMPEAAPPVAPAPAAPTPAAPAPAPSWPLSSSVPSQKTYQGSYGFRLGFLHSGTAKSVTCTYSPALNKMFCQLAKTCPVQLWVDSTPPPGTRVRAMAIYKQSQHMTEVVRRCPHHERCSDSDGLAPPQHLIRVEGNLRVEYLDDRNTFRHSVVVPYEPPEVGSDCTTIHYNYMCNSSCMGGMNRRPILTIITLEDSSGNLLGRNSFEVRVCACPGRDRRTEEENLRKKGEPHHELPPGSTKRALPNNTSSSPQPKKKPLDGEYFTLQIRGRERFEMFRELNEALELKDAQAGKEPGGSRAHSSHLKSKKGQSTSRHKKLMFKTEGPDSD

For the compound `c1cc(N(CC2CO2)CC2CO2)ccc1Cc1ccc(N(CC2CO2)CC2CO2)cc1` (centres undefined), the outcome in [1], in test [3], in test [4], in test [7], in test [10] and in test [12] was inactive. The result in [13], in test [15], in test [16], in [19] and in [20] was inactive. Also, the AC50 in [2] is 18.6 µM (active); in test [5], 5.73 µM (active); in [6] it was 26.4 µM (active); in test [8], 26.1 µM (active); in test [9] it was 26.1 µM (active); in [11] it was 3.66 µM (active). For the same compound, the AC50 is 5.98 µM (active) in test [14], 8.18 µM (active) in [17] and 20.8 µM (active) in test [18].
As to `O=C(OCc1ccccc1)c1ccccc1`, the compound was called inactive in test [1], in test [2], in test [3], in test [4], in test [5] and in [6]. Further, the compound was classed as inactive in [7], in test [8], in test [9], in test [10], in test [11] and in test [12]. In addition, the result in test [13], in test [14], in test [15], in [16], in [17] and in [19] was inactive. Further, the outcome in [20] was inactive.
On to `CC(=O)CCc1ccccc1`, for which the result in [1], in test [2], in [3], in [4], in [5] and in test [6] was inactive. Also, the call in [7], in test [8], in test [9], in [10], in test [11] and in test [12] was inactive. The outcome in [13], in test [14], in test [15], in test [16], in test [17] and in test [18] was inactive. Further, the call in test [19] and in [20] was inactive.
